# Source: the supplement of paper PMC3545927
# The other results are listed elsewhere or left out. The hit rate among all sequences tested is not known here.
# B1: NE1 (peptide)
# chain: CAGGGGGGGGAGNASASA
# B2: FS-427 (peptide)
# chain: CAGGGRTRREAGNASASA
# B3: HC1095 (peptide)
# chain: CAMSGEVPSTAGNASASA
# B4: FS-1318 (peptide)
# chain: CAEGGRRRREAGNASASA
# B5: FS-1468 (peptide)
# chain: CAMSGRRLREAGNASASA
# B6: HC1355 (peptide)
# chain: CAPPLEGEPGAGNASASA
# B7: FS-161 (peptide)
# chain: CAGKSVKKRSAGNASASA
# B8: FS-1198 (peptide)
# chain: CAGKSLKKRSAGNASASA
# B9: HC1445 (peptide)
# chain: CAPEKGGRKPAGNASASA
# B10: HC1186 (peptide)
# chain: CATCRNMWSGAGNASASA
# B11: HC2144 (peptide)
# chain: CAIVVTSTWVAGNASASA
# B12: FS-824 (peptide)
# chain: CALLVRKKRKAGNASASA
# B13: FS-337 (peptide)
# chain: CAIFWRKKRKAGNASASA
# B14: FS-1339 (peptide)
# chain: CAHLVRKKRKAGNASASA
# B15: FS-1278 (peptide)
# chain: CASGSKKKRKAGNASASA
# B16: HC1267 (peptide)
# chain: CAATCTANHDAGNASASA
# B17: HC1463 (peptide)
# chain: CAAVMGSSYGAGNASASA
# B18: HC545 (peptide)
# chain: CALVFFCFAWAGNASASA
# B19: FS-521 (peptide)
# chain: CAAKRRFRRQAGNASASA
# B20: FS-1598 (peptide)
# chain: CAKYNRGRRKAGNASASA
# B21: FS-1443 (peptide)
# chain: CAAKRRTRRQAGNASASA
# B22: HC167 (peptide)
# chain: CARNTNRRPQAGNASASA
# B23: FS-1018 (peptide)
# chain: CAKNNRGRRQAGNASASA
# B24: HC956 (peptide)
# chain: CAATVCARAQAGNASASA
# B25: HC1441 (peptide)
# chain: CAKNEVFCVQAGNASASA
# B26: FS-453 (peptide)
# chain: CAKSNRFRRQAGNASASA
# B27: HC1973 (peptide)
# chain: CAERTTPCSGAGNASASA
# B28: HC106 (peptide)
# chain: CAVVCCFMSYAGNASASA
# B29: HC7 (peptide)
# chain: CAMEEWSQHLAGNASASA
# B30: FS-2121 (peptide)
# chain: CAKARRFVEQAGNASASA
# B31: FS-783 (peptide)
# chain: CAGKRRFRRQAGNASASA
# B32: FS-1001 (peptide)
# chain: CAGMLRQRRPAGNASASA
# B33: FS-530 (peptide)
# chain: CAGHGRQERSAGNASASA
# B34: FS-1588 (peptide)
# chain: CAFAERQRRSAGNASASA
# B35: FS-1458 (peptide)
# chain: CAGTTRQRRSAGNASASA
# B36: FS-1322 (peptide)
# chain: CAFAERSGRGAGNASASA
# B37: FS-163 (peptide)
# chain: CAGRHCVRRSAGNASASA
# B38: HC742 (peptide)
# chain: CAGSSGGPLLAGNASASA
# B39: HC2422 (peptide)
# chain: CAEVPCHRPQAGNASASA
# B40: HC1995 (peptide)
# chain: CAHVCCSMSYAGNASASA
# B41: HC2576 (peptide)
# chain: CASTPCSAHGAGNASASA
# B42: HC630 (peptide)
# chain: CAIKLGALTGAGNASASA
# B43: HC1021 (peptide)
# chain: CAGMMLAEQFAGNASASA
# B44: FS-90 (peptide)
# chain: CASCARHRRSAGNASASA
# B45: FS-1825 (peptide)
# chain: CARHRRLRGPAGNASASA
# B46: FS-707 (peptide)
# chain: CARHRRQRRSAGNASASA
# B47: FS-1411 (peptide)
# chain: CASKRDHRRSAGNASASA
# Molecular target: furin, P09958
# Sequence (P09958 whole entry): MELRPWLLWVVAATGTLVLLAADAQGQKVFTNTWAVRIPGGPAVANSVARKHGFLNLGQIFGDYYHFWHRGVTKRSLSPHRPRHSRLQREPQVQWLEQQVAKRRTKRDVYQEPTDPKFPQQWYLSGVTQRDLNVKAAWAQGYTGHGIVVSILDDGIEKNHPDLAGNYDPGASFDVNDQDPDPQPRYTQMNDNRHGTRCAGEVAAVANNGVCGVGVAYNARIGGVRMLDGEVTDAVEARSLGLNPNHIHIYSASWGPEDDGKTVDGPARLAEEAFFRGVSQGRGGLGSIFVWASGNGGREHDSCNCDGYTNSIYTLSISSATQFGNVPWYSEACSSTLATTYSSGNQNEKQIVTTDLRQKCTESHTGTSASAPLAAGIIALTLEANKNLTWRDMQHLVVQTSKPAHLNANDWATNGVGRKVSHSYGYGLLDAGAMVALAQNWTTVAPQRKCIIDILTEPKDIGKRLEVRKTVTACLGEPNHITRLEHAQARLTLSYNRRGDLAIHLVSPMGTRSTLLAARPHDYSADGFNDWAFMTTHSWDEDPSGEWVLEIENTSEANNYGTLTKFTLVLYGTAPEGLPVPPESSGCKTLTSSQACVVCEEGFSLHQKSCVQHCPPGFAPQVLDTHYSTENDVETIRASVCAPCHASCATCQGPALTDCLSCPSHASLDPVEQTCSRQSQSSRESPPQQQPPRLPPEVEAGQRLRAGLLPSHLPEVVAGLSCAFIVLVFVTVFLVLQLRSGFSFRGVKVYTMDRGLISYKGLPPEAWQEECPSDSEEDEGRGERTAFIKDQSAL
# Test: furin cleavage Z-score vs untreated control; higher = more cleavage, active = 3.5 or more, inactive = 1 or less, 8 variable residues between constant flanks
# In short: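 Sequencing of released DNA, tagged with adapters by PCR, gave read counts used as abundance. That DNA was freed when purified furin cut N-terminally bead-bound 8-mer peptides fused to a cDNA oligonucleotide, in 0.01 ml reactions at 1:10 enzyme:substrate in 50 mM HEPES pH 7.5 with CaCl2 and NaCl, lasting 7.5, 15 or 30 min. The cleavage Z-score was the lowess-adjusted log count versus furin-free reactions, scaled by median absolute deviation.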
Sequence,furin cleavage Z-score (7.5 min),furin cleavage Z-score (15 min),furin cleavage Z-score (30 min)
B1,1.03,0.409 (inactive),1.54
B2,3.88 (active),3.57 (active),2.42
B3,-0.208 (inactive),-0.846 (inactive),0.503 (inactive)
B4,4.58 (active),3.64 (active),2.94
B5,3.25,3.96 (active),3.6 (active)
B6,0.988 (inactive),0.95 (inactive),0.522 (inactive)
B7,8.72 (active),12 (active),9.51 (active)
B8,10.8 (active),8.86 (active),8.35 (active)
B9,0.667 (inactive),-1.91 (inactive),-0.0787 (inactive)
B10,1.45,1.34,0.472 (inactive)
B11,0.282 (inactive),-0.196 (inactive),0.858 (inactive)
B12,9.19 (active),10.5 (active),8.06 (active)
B13,4.37 (active),3.52 (active),5.53 (active)
B14,10.2 (active),11.5 (active),10.3 (active)
B15,-1.57 (inactive),0.447 (inactive),0.492 (inactive)
B16,-0.592 (inactive),0.126 (inactive),0.634 (inactive)
B17,-0.652 (inactive),0.469 (inactive),-0.776 (inactive)
B18,-0.625 (inactive),-0.493 (inactive),-2.31 (inactive)
B19,11.3 (active),11.5 (active),9.92 (active)
B20,-1.68 (inactive),1.26,2.34
B21,9.31 (active),8.38 (active),7.06 (active)
B22,0.367 (inactive),0.97 (inactive),-0.345 (inactive)
B23,8.48 (active),8.87 (active),9.25 (active)
B24,-0.452 (inactive),0.685 (inactive),-0.234 (inactive)

Sequence,furin cleavage Z-score (7.5 min),furin cleavage Z-score (15 min),furin cleavage Z-score (30 min)
B25,-0.977 (inactive),-0.752 (inactive),-0.637 (inactive)
B26,9.35 (active),7.39 (active),5.76 (active)
B27,-0.657 (inactive),0.759 (inactive),0.0382 (inactive)
B28,0.2 (inactive),-0.139 (inactive),-1.5 (inactive)
B29,-0.124 (inactive),0.451 (inactive),0.398 (inactive)
B30,-0.772 (inactive),0.447 (inactive),-0.0659 (inactive)
B31,8.34 (active),7.16 (active),6.56 (active)
B32,-1.01 (inactive),-1.53 (inactive),-1.03 (inactive)
B33,1.31,3.84 (active),3.39
B34,11.1 (active),11 (active),10.4 (active)
B35,9.35 (active),9.67 (active),7.94 (active)
B36,-0.454 (inactive),0.465 (inactive),0.178 (inactive)
B37,3.46,4.86 (active),4.64 (active)
B38,-1.42 (inactive),-0.944 (inactive),-0.396 (inactive)
B39,1.53,0.977 (inactive),-0.457 (inactive)
B40,-0.946 (inactive),-0.551 (inactive),-0.241 (inactive)
B41,-0.871 (inactive),0.825 (inactive),-0.885 (inactive)
B42,-0.745 (inactive),-0.643 (inactive),-1.94 (inactive)
B43,0.171 (inactive),0.335 (inactive),-0.461 (inactive)
B44,4.64 (active),3.79 (active),4.71 (active)
B45,-1.67 (inactive),-0.893 (inactive),-1.28 (inactive)
B46,10.1 (active),10.5 (active),8.1 (active)
B47,1.79,-0.35 (inactive),0.449 (inactive)
